{"source": "PubChem BioAssay (NCATS)", "note": "Results filed as inconclusive are left out. Calls of active or inactive are those of the source. The call rests on the fitted dose curve; in most records, active means well fitted curve in the direction sought with a large enough effect; inconclusive means small, poorly fitted or top-dose-only effect, or another doubt; inactive means no such curve, though single readings can be large; an effect the other way counts as inactive or inconclusive. Potency means the concentration at half of the fitted maximal effect.", "data": [{"experiment": "Quantitative High-Throughput drug screen in 47 multiple myeloma cell lines against the NCATS MIPE library collection: JIM3_ECACC cell viability assay (AID 1918963; further: nearly all actives have a fitted effect of over 35% in size)", "details": "JIM3 myeloma viability, CellTiter-Glo ATP, 48 h; series mostly up to 45.8 µM", "method_in_brief": "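Luminescent ATP measurement with CellTiter-Glo gives viability, scaled between DMSO-only wells (100%) and media-only wells (0%). Cells, 500 per well, faced library compounds for 48 hours at 37C.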", "values": [{"smiles": "O=C(O)CCCc1c[nH]c2ccccc12", "Potency": "inactive"}, {"smiles": "NC1(Cc2ccc(Cl)cc2)CCN(c2ncnc3[nH]ccc23)CC1", "Potency": "2.96 µM (active)"}, {"smiles": "CCCNC(=O)Nc1ccc(Oc2ncnc3cc(OC)c(OC)cc23)cc1Cl", "Potency": "inactive"}]}, {"experiment": "Quantitative High-Throughput drug screen in 47 multiple myeloma cell lines against the NCATS MIPE library collection: JIM1_ECACC cell viability assay (AID 1918964)", "details": "JIM1 myeloma viability, CellTiter-Glo ATP luminescence, 48 h; series mostly up to 45.8 µM", "method_in_brief": "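CellTiter-Glo luminescence (ATP) after 48 h compound exposure, 37C/5% CO2; 500 cells/well; MIPE 4.0 approved/investigational drugs pinned in; DMSO = 100%, media only = 0% viability.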", "values": [{"smiles": "Cc1cc(Nc2nc(N[C@@H](C)c3ccc(F)cc3)c(C#N)cc2F)n[nH]1", "Potency": "0.296 µM (active)"}, {"smiles": "CC(C)Nc1cc(C(F)(F)F)cc2nc(NC(=O)c3cccnc3)nn12", "Potency": "inactive"}, {"smiles": "CC(C)c1cc(-c2n[nH]c(=O)n2-c2ccc3c(ccn3C)c2)c(O)cc1O", "Potency": "0.0148 µM (active)"}, {"smiles": "COc1cc(-c2nn(C3CCC(N4CCN(C(C)=O)CC4)CC3)c3ncnc(N)c23)ccc1NC(=O)c1cc2ccccc2n1C", "note": "(stereo not drawn)", "Potency": "0.235 µM (active)"}, {"smiles": "Clc1cccc(-c2nnnn2Cc2cccnc2)c1Cl", "Potency": "inactive"}, {"smiles": "CCNC(=O)Nc1ccc2ncc(Nc3ccc(C)cc3)nc2n1", "Potency": "0.935 µM (active)"}, {"smiles": "COc1ccc2c(c1)CC[C@@H](CN(C)CC(=O)O)[C@H]2c1ccccc1", "Potency": "0.372 µM (active)"}, {"smiles": "Cn1c(=O)n(-c2ccc(C(C)(C)C#N)cc2)c2c3cc(-c4cnc5ccccc5c4)ccc3ncc21", "Potency": "0.0209 µM (active)"}, {"smiles": "CN(C)CC(C)(C)CNc1nn2c(-c3ccccc3)nnc2cc1C1CCC1", "Potency": "2.09 µM (active)"}, {"smiles": "CC1(C)CC(=O)c2c(C(F)(F)F)nn(-c3ccc(C(N)=O)c(NC4CCC(OC(=O)CN)CC4)c3)c2C1", "note": "(stereo not drawn)", "Potency": "0.132 µM (active)"}, {"smiles": "O=c1c2ccccc2nc2n1CCc1c-2[nH]c2ccccc12", "Potency": "inactive"}, {"smiles": "OCc1ccc(-c2ccc(-c3ccc(CO)s3)o2)s1", "Potency": "inactive"}, {"smiles": "COc1cc2c(Nc3ccc(NC(=O)c4ccccc4)cc3)ncnc2cc1OCCCN1CCOCC1", "Potency": "inactive"}, {"smiles": "CC(C)c1noc(N2CCC(COc3ccc(-c4ccc(S(C)(=O)=O)cc4)nc3)CC2)n1", "Potency": "inactive"}, {"smiles": "C[C@]1(CO)CN(c2cc(C(=O)Nc3ccc4c(c3)-c3c(c(C(N)=O)nn3-c3ccc(F)cc3)CC4)c(Cl)cn2)C[C@@]1(C)CO", "Potency": "11.8 µM (active)"}, {"smiles": "NC1(Cc2ccc(Cl)cc2)CCN(c2ncnc3[nH]ccc23)CC1", "Potency": "2.96 µM (active)"}, {"smiles": "CCCNC(=O)Nc1ccc(Oc2ncnc3cc(OC)c(OC)cc23)cc1Cl", "Potency": "inactive"}]}, {"experiment": "Quantitative High-Throughput drug screen in 47 multiple myeloma cell lines against the NCATS MIPE library collection: INA6_PLB cell viability assay (AID 1918965; further: nearly all actives have a fitted effect of over 55% in size)", "details": "INA6 myeloma viability, CellTiter-Glo ATP luminescence, 48 h; series mostly up to 45.8 µM", "method_in_brief": "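Steps: seed 500 cells per well; pin-transfer MIPE 4.0 library; incubate 48 h at 37C, 5% CO2, humidified; add CellTiter-Glo, 5 min room temperature; read luminescence.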", "values": [{"smiles": "Cc1cc(Nc2nc(N[C@@H](C)c3ccc(F)cc3)c(C#N)cc2F)n[nH]1", "Potency": "0.372 µM (active)"}, {"smiles": "COc1cccc(-c2ccc(NC(=O)C3=C(C(=O)O)CCC3)c(F)c2)c1", "Potency": "4.69 µM (active)"}, {"smiles": "CC(C)c1cc(-c2n[nH]c(=O)n2-c2ccc3c(ccn3C)c2)c(O)cc1O", "Potency": "0.0264 µM (active)"}, {"smiles": "Nc1nccc(Oc2ccc(NC(=O)c3c[nH]cc(-c4ccc(F)cc4)c3=O)cc2F)c1Cl", "Potency": "18.7 µM (active)"}, {"smiles": "COc1cc(-c2nn(C3CCC(N4CCN(C(C)=O)CC4)CC3)c3ncnc(N)c23)ccc1NC(=O)c1cc2ccccc2n1C", "note": "(stereo not drawn)", "Potency": "2.96 µM (active)"}, {"smiles": "Clc1cccc(-c2nnnn2Cc2cccnc2)c1Cl", "Potency": "inactive"}, {"smiles": "CC(C)(C)c1cc(NC(=O)Nc2ccc(-c3cn4c(n3)sc3cc(OCCN5CCOCC5)ccc34)cc2)no1", "Potency": "3.32 µM (active)"}, {"smiles": "COc1ccc2c(c1)CC[C@@H](CN(C)CC(=O)O)[C@H]2c1ccccc1", "Potency": "2.96 µM (active)"}, {"smiles": "Cn1c(=O)n(-c2ccc(C(C)(C)C#N)cc2)c2c3cc(-c4cnc5ccccc5c4)ccc3ncc21", "Potency": "0.0166 µM (active)"}, {"smiles": "C=CC(=O)Nc1cccc(Oc2nc(Nc3ccc(N4CCN(C)CC4)cc3OC)ncc2Cl)c1", "Potency": "0.469 µM (active)"}, {"smiles": "CN(C)CC(C)(C)CNc1nn2c(-c3ccccc3)nnc2cc1C1CCC1", "Potency": "2.96 µM (active)"}, {"smiles": "NC(=O)c1c(OCc2c(F)cc(Br)cc2F)nsc1NC(=O)NCCCCN1CCCC1", "Potency": "18.7 µM (active)"}, {"smiles": "CC1(C)CC(=O)c2c(C(F)(F)F)nn(-c3ccc(C(N)=O)c(NC4CCC(OC(=O)CN)CC4)c3)c2C1", "note": "(stereo not drawn)", "Potency": "0.118 µM (active)"}, {"smiles": "C=CC(=O)Nc1cccc(Oc2nc(Nc3ccc(N4CCN(C)CC4)cc3)ncc2Cl)c1", "Potency": "2.96 µM (active)"}, {"smiles": "Nc1cccc(-c2cc3c(Oc4cccc(O)c4)ncnc3[nH]2)c1", "Potency": "8.33 µM (active)"}, {"smiles": "OCc1ccc(-c2ccc(-c3ccc(CO)s3)o2)s1", "Potency": "2.64 µM (active)"}, {"smiles": "Clc1ccc2ncc(-c3cccc(NC4CNC4)n3)n2c1", "Potency": "5.9 µM (active)"}, {"smiles": "CC1(C)CCC(c2ccc(Cl)cc2)=C(CN2CCN(c3ccc(C(=O)NS(=O)(=O)c4ccc(N[C@H](CCN5CCOCC5)CSc5ccccc5)c(S(=O)(=O)C(F)(F)F)c4)cc3)CC2)C1", "Potency": "5.9 µM (active)"}]}]}
